Laboratory results as given in the supplement of paper PMC6805474.
Unmarked numbers belong to inactive results.

tested on: Schistosoma mansoni schistosomula (Liberian); experiment: drug effect (1 - score/DMSO control score) (fraction); higher = more antischistosomal effect, active = 0.5 or more; extreme values may be limits of the assay; settings: 24 h; 10 µM
Summary of the method: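 A plate was valid only if its 0.1% DMSO wells averaged a score of at least 2. Those wells ran beside duplicate wells in which 50 Liberian-strain Schistosoma mansoni schistosomula each, transformed mechanically from cercariae and pre-incubated at least 12 h, met 10 µM compound in Medium 199 with 5% FCS at 37 °C, 5% CO2. Scoring was visual at 10× at 24, 48 and 72 h, from 3 (normal) to 0 (dead) in quarter-point steps. Drug effect was derived from the mean test-well score against the mean DMSO-well score, with negatives set to zero.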

Row | SMILES | drug effect
1 | c1ccc(C[C@@H]2CN(c3nccc(Oc4ccc(-n5ccnc5)cc4)n3)CCN2)cc1 | 0.1
2 | Cc1nc(-c2cccc(NCc3ccccc3)c2)[nH]c1C | 0.1
3 | c1cc(C2=NCCN2)cc(-c2cc(-c3ccc(C4=NCCN4)cc3)no2)c1 | 0.1
4 | NCCC(O)C(=O)N[C@@H]1C[C@H](N)[C@@H](OC2O[C@H](CN)[C@@H](O)[C@H](O)[C@H]2O)[C@H](O)C1OC1O[C@H](CO)[C@@H](O)[C@H](N)[C@H]1O (some centres undefined) | < 0
5 | Nc1ccc(C(=O)Nc2ccc(-c3nc4ccccc4o3)cc2)cc1 | 0.0909
6 | Cc1ccc2nc(Cl)c(CNCc3cccs3)cc2c1 | 0.182
7 | Cc1nn(C)cc1C(C)Nc1nncc(-c2ccc(C(F)(F)F)cc2)n1 (centres undefined) | 0.136
8 | Clc1cccc(C(c2ccc(CN3CCNCC3)cc2)n2ccnc2)c1 (centres undefined) | 0.405
9 | Nc1ccc2ncnc(Nc3ccc(OCc4cccc(F)c4)c(Cl)c3)c2c1 | 0.3
10 | COc1ccc(C2=NN(C3CCCCCC3)C(=O)[C@@H]3CC=CC[C@H]23)cc1OCCCCOc1ccc(-c2nn[nH]n2)cc1 | 0.35
11 | Clc1ccc(CN2CCN(C3=NCCN3)CC2)cc1Cl | 0.1
12 | Cc1nc(-c2ccccn2)nc(NCCc2ccc(S(C)(=O)=O)cc2)c1Cl | 0.135
13 | COc1ccc(-c2nn(C(C)C)c3ncnc(N)c23)cc1OC | 0.05
14 | O=C(Nc1c(O)cccc1-c1nc2c(C(=O)O)cccc2o1)c1cc(-c2ccccc2)on1 | 0.05
15 | CC[P](CC)(CC)=[Au][S][C@H]1O[C@@H](COC(C)=O)[C@H](OC(C)=O)[C@@H](OC(C)=O)[C@@H]1OC(C)=O | 1 (active)
16 | COc1ccc(S(=O)(=O)Nc2ccc(CN3CCN(C(=O)c4cccc(C#N)c4)CC3)cc2)cc1 | 0.1
17 | COCC(C)NC(=O)CSc1ncnc2sc(-c3ccccc3)cc12 (centres undefined) | 0.1
18 | Cc1cc(C)c2cc(C(=O)NC3CCCCCCC3)[nH]c2c1 | 0.316
19 | COc1ccc(Cn2cnc3c(-c4ccco4)nc(Cl)nc32)cc1 | 0.105
20 | COc1ccc(-c2onc(C(F)(F)F)c2-c2ccc(Cl)cc2)c(O)c1 | 0.15

Row | SMILES | drug effect
21 | COc1ccc(C(=N)N)cc1-c1cn(-c2ccc(C(=N)N)cc2)nn1 | 0.05
22 | CN1CCN(S(=O)(=O)c2ccc(-c3ccc4c(Nc5ncc(Cl)cn5)ccnc4c3)cc2)CC1 | 0.6 (active)
23 | Clc1ccc(-n2cc(COc3ccnc4ccccc34)nn2)cc1 | 0.105
24 | COc1ccc(Cl)cc1NC(=O)CN(C)C(=O)c1cnn(-c2ccccc2)n1 | 0.2
25 | c1ccc(Oc2ccc(-c3cc(N4CCOCC4)[nH]n3)cc2)cc1 | 0.15
26 | Nc1ncc(Br)cc1-c1nc2cc(Cl)cnc2[nH]1 | 0.1
27 | N#Cc1ccc(-c2ccc(OCC(N)=O)cc2)cc1 | 0.182
28 | O=C(C(Cc1c[nH]c2ccccc12)NS(=O)(=O)c1ccc(Cl)cc1)N1CCCCC1 (centres undefined) | 0.05
29 | CCC(Sc1nc2ccccc2o1)C(=O)Nc1nnc(C)s1 (centres undefined) | 0.1
30 | CCc1c(C)nc(-n2nc(C)cc2NC(=O)c2ccccc2SC)[nH]c1=O | 0.273
31 | c1ccc(-c2nc(NC3CCCCC3)cc(C3CC3)n2)nc1 | < 0
32 | c1ccc(Oc2ccc(-c3cc(C4CCOCC4)[nH]n3)cc2)cc1 | 0.182
33 | Cc1cccc(Cn2ccc(NC(=O)c3ccc4c(c3)OCO4)n2)c1 | 0.0556
34 | COc1cc(C2=NCCN2)ccc1-c1cn(-c2cccc(C3=NCCN3)c2)nn1 | 0.25
35 | O=C(c1ccc(F)cc1)N(CCNc1ccccc1)c1ccccc1 | 0.135
36 | Cc1cc(OCC(=O)NCc2ccccc2)c2cc(Br)ccc2n1 | 0.1
37 | COc1cccc2c(C)nc(N=C(N)N)nc12 | 0.182
38 | CC(C)n1ncc2c(C(=O)NCC(c3cccs3)N3CCOCC3)cc(-c3ccccc3)nc21 (centres undefined) | 0.273
39 | CCN(CC)CCCCCCNc1cc(OC)cc2c(C)ccnc12 | 0.1
